Results on 83 molecules are retold here after publication PMC4336329 (PLoS ONE, 2015).

In all, about 310,000 compounds went through this assay and about 14,000 (4.5%) showed an effect of 50% or more. Effects have a minus sign here. Shown is part of a subset that was picked to be rich in strong results.
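Further: peak tail current of the secondary pulse compared with the same well before compound.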

The experiment deals with human ether-à-go-go-related gene (hERG) potassium channel (human, UniProt Q12809). The experiment can be described thus: primary screen, population patch clamp on CHO cells stably expressing hERG; higher = less effect of the substance.
Sequence of human ether-à-go-go-related gene (hERG) potassium channel (Q12809 whole entry, looked up): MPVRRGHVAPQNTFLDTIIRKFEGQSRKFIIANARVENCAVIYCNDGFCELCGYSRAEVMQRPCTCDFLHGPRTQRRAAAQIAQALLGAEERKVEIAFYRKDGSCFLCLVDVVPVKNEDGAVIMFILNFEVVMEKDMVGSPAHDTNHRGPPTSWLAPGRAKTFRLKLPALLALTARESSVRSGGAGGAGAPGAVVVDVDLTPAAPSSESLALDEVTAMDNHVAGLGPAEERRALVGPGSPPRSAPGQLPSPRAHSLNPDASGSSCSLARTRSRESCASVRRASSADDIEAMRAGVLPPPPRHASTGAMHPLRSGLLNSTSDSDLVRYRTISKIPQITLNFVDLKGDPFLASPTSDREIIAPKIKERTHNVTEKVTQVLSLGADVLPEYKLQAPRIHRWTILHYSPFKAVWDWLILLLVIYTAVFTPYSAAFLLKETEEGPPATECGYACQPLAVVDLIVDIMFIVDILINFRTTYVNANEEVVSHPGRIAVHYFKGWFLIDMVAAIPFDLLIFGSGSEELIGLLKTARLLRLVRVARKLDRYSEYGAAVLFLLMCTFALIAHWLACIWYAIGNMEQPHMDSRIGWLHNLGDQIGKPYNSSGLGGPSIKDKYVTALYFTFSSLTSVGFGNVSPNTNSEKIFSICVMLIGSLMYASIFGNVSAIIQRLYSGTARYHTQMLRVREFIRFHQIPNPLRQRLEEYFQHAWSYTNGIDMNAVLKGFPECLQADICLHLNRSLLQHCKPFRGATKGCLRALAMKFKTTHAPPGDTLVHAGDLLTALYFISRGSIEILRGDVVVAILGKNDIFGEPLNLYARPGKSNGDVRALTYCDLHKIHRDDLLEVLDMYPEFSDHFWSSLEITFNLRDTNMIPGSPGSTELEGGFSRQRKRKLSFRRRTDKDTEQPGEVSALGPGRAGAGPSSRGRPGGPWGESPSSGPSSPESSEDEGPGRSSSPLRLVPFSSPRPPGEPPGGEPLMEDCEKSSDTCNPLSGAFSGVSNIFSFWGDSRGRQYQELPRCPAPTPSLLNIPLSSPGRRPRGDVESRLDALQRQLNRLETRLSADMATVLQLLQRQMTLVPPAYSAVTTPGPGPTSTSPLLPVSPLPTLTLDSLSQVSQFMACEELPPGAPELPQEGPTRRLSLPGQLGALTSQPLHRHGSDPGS
With `Cn1ccc(C(=O)Nc2ccc3c(c2)OCCO3)n1`, the “hERG current change (%, negative = inhibition) at 10uM” value was 21.9%.
For `C=CCOC(Cn1ccnc1)c1ccc(Cl)cc1Cl` (centres unmarked), the “hERG current change (%, negative = inhibition) at 10uM” value is given as -29.6%.
On to `Cc1ccc(-n2c(O)c(C=N)c(=O)n(-c3ccc(C)cc3)c2=O)cc1`, for which the “hERG current change (%, negative = inhibition) at 10uM” value is listed as -8.85%.
`CCN(CC(=O)Nc1c(F)cccc1F)C(=O)CCNC(=O)c1ccc([N+](=O)[O-])cc1`: the “hERG current change (%, negative = inhibition) at 10uM” value is listed as -55.4%.
Turning to `COc1ccc(-c2cc3ccccc3n2CC(O)CN2CCC(C)CC2)cc1.O=C(O)C(=O)O` (centres unmarked), the “hERG current change (%, negative = inhibition) at 10uM” value was -77%.
As to `CC1CCCCC1NC(=O)Cn1c(=O)oc2cc(S(=O)(=O)N3CCCC3)ccc21` (centres unmarked), the “hERG current change (%, negative = inhibition) at 10uM” value is listed as 18.8%.
For the molecule `Cc1cccnc1CN1CCN(Cc2nc(Cc3cccc(F)c3)no2)CC1`, the “hERG current change (%, negative = inhibition) at 10uM” value is -29.5%.
As for `COc1ccc(NC(=O)CCN2CCN(S(=O)(=O)c3ccc(OC)cc3)CC2)cc1`, the “hERG current change (%, negative = inhibition) at 10uM” value came out at -25%.
Consider `CC(C)OC(=O)/C(C#N)=C\c1cccnc1`, for which the “hERG current change (%, negative = inhibition) at 10uM” value is recorded as 26.3%.
Turning to `CCOC(=O)C1CCCN(CC(O)COc2ccc(OC)cc2C(C)(C)C)C1` (centres unmarked), the “hERG current change (%, negative = inhibition) at 10uM” value was -61.4%.
`COC(=O)CSc1nn(-c2ccc(F)cc2)c(=S)s1`: the “hERG current change (%, negative = inhibition) at 10uM” value came to -2.71%.
Then `C=CCOC(=O)c1cn(CC)c2nc(C)ccc2c1=O`, with -5.77%.
With `COCCCn1c(N)c(C(=O)NCc2ccco2)c2nc3ccccc3nc21` the figure was 4.53%; with `CCn1c(CCn2ccnc2C)n[nH]c1=S`, -1.48%.
Then `CCN(CC(=O)Nc1cc(Cl)ccc1C)C(=O)CCOc1ccc(C)cc1`, with -8.25%.
Turning to `O=[N+]([O-])c1nn(-c2ccccc2)[n+]([O-])c1N1CCN(c2ccccc2)CC1`, the “hERG current change (%, negative = inhibition) at 10uM” value is listed as -0.32%.
Regarding `CCCNC(=O)N1CCN(c2nc(C(C)C)c3c(c2C#N)CC(C)(C)OC3)CC1`, the “hERG current change (%, negative = inhibition) at 10uM” value amounted to 4.84%.
Then `CCOC(=O)c1[nH]c(C)c(C(=O)N2CCN(c3ccccc3)CC2)c1C`, with -13.2%.
Turning to `CCNC(=S)N1CCN(CCN=CC2=C(O)CC(c3ccco3)CC2=O)CC1` (centres unmarked), the “hERG current change (%, negative = inhibition) at 10uM” value is reported as 0.166%.
For `CCCN(CC#CC(O)(c1ccccc1)c1cccnc1)CCC` (centres unmarked), the “hERG current change (%, negative = inhibition) at 10uM” value was -37.3%.
Then `CCC(=O)N1CCN(c2ccc(NC(=O)c3cccs3)cc2)CC1`, with -0.84%; and `O=C1C(=O)N(CCS(=O)(=O)c2ccccc2)c2ccc(F)cc21`, with 8.67%.
Turning to `CCn1c(CSCc2ccc(C)cc2)nnc1SCC(=O)N1CCN(c2ccccc2)CC1`, the “hERG current change (%, negative = inhibition) at 10uM” value is -45.4%.
Consider `COc1ccccc1NC(=O)CN1CCN(CC(=O)Nc2ccccc2Cl)CC1`, for which the “hERG current change (%, negative = inhibition) at 10uM” value amounted to 2.56%.
As for `CCOC(=O)C1(CCCc2ccccc2)CCN(C(=O)CSC)CC1`, the “hERG current change (%, negative = inhibition) at 10uM” value is on record as -24.1%.
As to `COc1ccc(C)cc1S(=O)(=O)N(CC(=O)N1CCCC1)c1ccc(C)cc1`, the “hERG current change (%, negative = inhibition) at 10uM” value is -53%.
As for `CC1(C)Cc2nc3sc(C(=O)O)c(N)c3cc2CS1`, the “hERG current change (%, negative = inhibition) at 10uM” value is on record as 29.4%.
Then `CN(C)CCCN1c2ccccc2Sc2ccccc21.Cl`, with -28.1%; and `O=C(Nc1cc(=O)[nH]c2ncnn12)c1ccccc1Cl`, with 1.15%.
Turning to `CCOC(=O)c1c(CN2CCN(C)CC2)oc2ccc(O)cc12`, the “hERG current change (%, negative = inhibition) at 10uM” value is on record as -38%.
For `Cc1cc(=O)[nH]c(SCc2cccc3cccnc23)n1`, the “hERG current change (%, negative = inhibition) at 10uM” value was 13.3%.
For `CN1CCN(c2ccc(NC(=O)COc3cccc4ccccc34)cc2)CC1`, the “hERG current change (%, negative = inhibition) at 10uM” value is on record as -65.4%.
On to `O=C(O)c1ccc(-n2cncn2)c([N+](=O)[O-])c1`, for which the “hERG current change (%, negative = inhibition) at 10uM” value is 11.6%.
In the case of `Cc1cc2c3c(c1C)C(=O)C(=O)N3C(C)(C)CC2C` (centres unmarked), the “hERG current change (%, negative = inhibition) at 10uM” value is reported as 6.5%.
On to `CC(=O)Nc1ccc2c(c1)N(S(=O)(=O)c1cccs1)CCC2`, for which the “hERG current change (%, negative = inhibition) at 10uM” value is -3.79%.
Turning to `CC(C)OCCCN(C)C1CCN(S(=O)(=O)c2ccc(-c3cc(C(F)(F)F)no3)s2)CC1`, the “hERG current change (%, negative = inhibition) at 10uM” value was -54.6%.
Consider `CCCCC(O)(CCCC)C(=O)N/N=C(\C)c1ccc(Cl)cc1`, for which the “hERG current change (%, negative = inhibition) at 10uM” value is listed as -66.9%.
Regarding `O=C(NCCO)/C(=C\c1ccc([N+](=O)[O-])o1)NC(=O)c1ccccc1`, the “hERG current change (%, negative = inhibition) at 10uM” value came out at 1.55%.
For `CCCCN(CCCC)c1ccc(C(=O)c2ccccc2C(=O)O)c(O)c1`, the “hERG current change (%, negative = inhibition) at 10uM” value was -75.2%.
As to `CCn1c(SCC(=O)OC)nnc1C1CCCCC1`, the “hERG current change (%, negative = inhibition) at 10uM” value turned out to be 6.57%.
Take `COc1cc2c(C(=O)N3CCN(C)CC3)c(CSc3ccccc3)n(C)c2cc1Br`: the “hERG current change (%, negative = inhibition) at 10uM” value is given as -74%.
For the molecule `CCN1CC2C3CCC(C)(O3)C2C1` (centres unmarked), the “hERG current change (%, negative = inhibition) at 10uM” value is -73.1%.
For the molecule `O=C(NC1CCN(Cc2ccc(F)cc2)CC1)c1ccccc1`, the “hERG current change (%, negative = inhibition) at 10uM” value is given as -50.2%.
As to `Cc1ccc(NC(=O)CCS(=O)(=O)c2cccc3nonc23)c(Br)c1`, the “hERG current change (%, negative = inhibition) at 10uM” value is listed as 6.97%.
Then `CCOc1ccc(S(=O)(=O)Nc2cc(OC)c(OC)cc2C(=O)O)cc1`, with 3.94%; and `O=[N+]([O-])c1ccc(Cl)c(/C=N/N2CCN(Cc3ccccc3)CC2)c1`, with -1.74%; and `COc1ccc(CC(=O)N(Cc2ccccc2)c2ccccc2)cc1S(=O)(=O)N1CCOCC1`, with 1.07%.
Then `Fc1ccc2nc3c(nc2c1)CCCC3`, with 15.3%; and `CC(C)=CCCC(C)CN1CCC(O)CC1` (centres unmarked), with -2.96%.
With `COc1ccc(N(CC(=O)N/N=C/c2cccnc2)S(=O)(=O)c2ccccc2)c(OC)c1`, the “hERG current change (%, negative = inhibition) at 10uM” value is -40.6%.
On to `Cc1cc(C)c(S(=O)(=O)N2CCOC2CNC(=O)C(=O)NCCc2ccc(S(N)(=O)=O)cc2)c(C)c1` (centres unmarked), for which the “hERG current change (%, negative = inhibition) at 10uM” value turned out to be -17.8%.
On to `O=C(CSc1nc2cc(Cl)ccc2s1)N1CCN(C(=O)c2ccco2)CC1`, for which the “hERG current change (%, negative = inhibition) at 10uM” value is on record as -71.6%.
Turning to `COc1ccc(C(=O)OCn2nnc3ccccc3c2=O)cc1`, the “hERG current change (%, negative = inhibition) at 10uM” value was -10.4%.
For the molecule `CC(C)CCNc1cc(=O)n(C)c(=O)n1C`, the “hERG current change (%, negative = inhibition) at 10uM” value was 4.5%.
`Cc1sc(NC(=O)c2ccco2)c(CN2CCC(C)CC2)c1C`: the “hERG current change (%, negative = inhibition) at 10uM” value was -16.2%.
As to `O=C(CN1CCOCC1)Nc1ccc(Br)cc1C(=O)c1ccccc1`, the “hERG current change (%, negative = inhibition) at 10uM” value is given as -32.4%.
For the molecule `N#CC(C#N)=Cc1cccn1-c1ccc(C(=O)O)cc1`, the “hERG current change (%, negative = inhibition) at 10uM” value is on record as 15.5%.
Turning to `CC(C(=O)N1CCN(c2ccccc2)CC1)c1ccc([N+](=O)[O-])cc1` (centres unmarked), the “hERG current change (%, negative = inhibition) at 10uM” value is -42.7%.
For the molecule `Cc1ccc(NC(=O)CSCC(=O)Nc2cc(Cl)ccc2N2CCOCC2)cc1`, the “hERG current change (%, negative = inhibition) at 10uM” value is listed as -14.8%.
Regarding `CCN1/C(=C2\SC(=S)N(Cc3ccccc3)C2=O)Sc2ccccc21`, the “hERG current change (%, negative = inhibition) at 10uM” value is listed as 13.6%.
Consider `CCOc1ccc(N2C(=O)CC(N3CCN(c4ccccc4F)CC3)C2=O)cc1` (centres unmarked), for which the “hERG current change (%, negative = inhibition) at 10uM” value is 6.59%.
Then `COc1ccc(S(=O)(=O)NCc2cc(=O)n(C)c(=O)n2C)cc1C`, with 22.6%.
`CCCCn1c(CCC)nc([N+](=O)[O-])c1Sc1ccc(Cl)cn1`: the “hERG current change (%, negative = inhibition) at 10uM” value is recorded as -53.2%.
With `CCCS(=O)(=O)N1CCCC(C(=O)N2CCC(Cc3ccccc3)CC2)C1` (centres unmarked), the “hERG current change (%, negative = inhibition) at 10uM” value is recorded as -19.9%.
With `CC(C)(C)NCc1cc(Br)ccc1OCc1cccs1.Cl`, the “hERG current change (%, negative = inhibition) at 10uM” value is -52.5%.
Consider `CN(C)CCNc1c2c(nc3ccccc13)CCC2`, for which the “hERG current change (%, negative = inhibition) at 10uM” value is given as -0.291%.
On to `O=C(c1ccc(OC2CCN(C/C=C/c3ccc(F)cc3)CC2)cc1)N1CCCCC1`, for which the “hERG current change (%, negative = inhibition) at 10uM” value is -64.9%.
With `O=C(Nc1cccc(S(=O)(=O)N2CCOCC2)c1)c1cc([N+](=O)[O-])ccc1N1CCOCC1` the figure was -15.2%; with `COc1ccc(C[C@H]2CN3C(=NC[C@@H]3C)N2CCNC(=O)CCC2CCCCC2)cc1`, -69%.
Take `COc1ccc(CC(=O)NCc2nnc(SCC(=O)Nc3ccc(OC)cc3)n2C)cc1`: the “hERG current change (%, negative = inhibition) at 10uM” value is given as 4.08%.
Then `Fc1cccc(CSc2nc3ncccc3[nH]2)c1`, with 4.28%; and `O=C(O)C1CSC(CCc2ccccc2)N1` (centres unmarked), with 14%.
With `Cc1ccc(C(=O)NC2CCN(Cc3ccccc3)CC2)cc1S(=O)(=O)N1CCOCC1`, the “hERG current change (%, negative = inhibition) at 10uM” value is reported as -30.2%.
With `CCOC(=O)c1nc(C)sc1-c1ccnn1S(=O)(=O)c1cccc(Cl)c1` the figure was -22.5%; with `C=CCn1c(COc2cccc3ccc(C)nc23)nnc1SCC(=O)OC`, -0.175%; with `CCc1cc2cc(C(=O)N3CCN(Cc4ccccc4)CC3)sc2s1`, -36.7%.
Consider `COc1cccc(C2C3(C#N)C(N)=NC(OC)(OC)C23C#N)c1` (centres unmarked), for which the “hERG current change (%, negative = inhibition) at 10uM” value is 9.01%.
With `COc1cc(NC(=O)COC(=O)CCCC2=NS(=O)(=O)c3ccccc3N2)cc(OC)c1`, the “hERG current change (%, negative = inhibition) at 10uM” value is 14.4%.
As to `O=C(c1ccccc1F)N1CCN(c2ccc([N+](=O)[O-])c(N3CCOCC3)c2)CC1`, the “hERG current change (%, negative = inhibition) at 10uM” value is given as 14.2%.
Then `Cc1sc2nc(C3CCCCC3)nc(SCC(=O)N3CC(=O)Nc4ccccc43)c2c1C`, with 52.8%; and `Cc1c(C(c2ccc(F)cc2)c2c(O)c3ccccc3oc2=O)c(=O)n(-c2ccccc2)n1C` (centres unmarked), with -20.9%.
`O=C(O)CCn1cc(/C=C2\NC(=S)N(c3ccccc3)C2=O)c(-c2ccc(Br)cc2)n1`: the “hERG current change (%, negative = inhibition) at 10uM” value is given as 30.1%.
Then `Cc1ccc(-c2nnc(SCC(=O)N3CCCC3)o2)cc1C`, with -0.309%.
